Compound activity deposited in PubChem BioAssay by National Center for Advancing Translational Sciences (NCATS).
Sampled rows, rich in hits. Any-hit rate of the full collection: about 3.1%.
rTrxR1 inhibitor – inhibitors of rat thioredoxin reductase 1 | actives 1% (n = 390,000) | O89049 | AID 588453 | Potency, µM (titrated, usually from 114 µM), usual class: inhibitors | recombinant rTrxR1, NADPH fluorescence consumption, selenite substrate; also: nearly all actives have a fitted effect of over 65% in size
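Rat TrxR1 (90 nM in the dispensed reagent) was pre-reduced with 400 uM NADPH for 5 min at room temperature, then incubated with compound for 15 min. After 400 uM selenite was added, NADPH fluorescence (Ex 340/Em 450 nm) was followed for 8 min.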
TrxR1 substrate – substrates of rat thioredoxin reductase 1; purified TrxR1 substrate turnover, NADPH consumption readout; AID 588456; actives 0.01% (n = 390,000); Potency, µM (top dose mostly 114 µM); also: nearly all actives have a fitted effect of over 50% in size
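Rat TrxR1, dispensed at 90 nM, was prereduced with 400 uM NADPH (final) for 5 min at ~22 deg C, then incubated with compound 15 min before 400 uM selenite. A first-read NADPH fluorescence drop versus no-compound background flagged substrates.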
A549 tox – kills or reduces viability of A549 cells in Nrf2 counter-screen; A549 ARE-Fluc cells, CellTiter-Fluor viability, 18-24 h; Potency, µM (titrated, usually from 46 µM), actives largely listed as inhibitors; actives 0.16% (n = 390,000); AID 504648
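A549 ARE_Fluc cells in 5% FBS OPTI-MEM were exposed to compounds in concentration-response for 18-24 h at 37 deg C. Viability was read by CellTiter-Fluor fluorescence (Ex 405/Em 525) after 30 min, before the luciferase read.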
Nrf2 block – blocks Nrf2 signaling | A549 ARE-Fluc reporter, luciferase luminescence, 18-24 h | AID 504444 | actives 2.1% (n = 360,000) | Potency, µM (highest dose often 46 µM), hits mostly inhibitors; also: nearly all actives have a fitted effect of over 60% in size
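Quantitative HTS in A549 cells stably bearing an antioxidant response element-firefly luciferase construct. Inhibition of Nrf2-driven transcription was scored by luminescence after 18-24 h of compound exposure at 37 °C.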
Mito fusion act – blocks mitochondrial division or promotes mitochondrial fusion; AID 485298; S. cerevisiae fusion-defective mutant growth rescue, CellTiterGlo 48 h; Potency, µM (highest dose often 46.1 µM), most hits filed as activators; actives 0.23% (n = 320,000); also: nearly all actives have a fitted effect of over 45% in size
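Yeast fusion mutant, YPEG (non-fermentable carbon), compound, 48 h at 37C non-permissive; CellTiterGlo added, 10 min RT, luminescence read. Rescued growth = division inhibition.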
mIDH1 inhibitor – inhibitors of human mutant IDH1 R132H | Potency, µM (highest dose often 76.6 µM), usual class: inhibitors | IDH1-R132H enzyme, NADPH consumption, diaphorase/resazurin fluorescence | O75874 | AID 602179 | actives 0.093% (n = 390,000); also: nearly all actives have a fitted effect of over 65% in size
Target sequence (O75874 whole entry R132H, stated change not applied): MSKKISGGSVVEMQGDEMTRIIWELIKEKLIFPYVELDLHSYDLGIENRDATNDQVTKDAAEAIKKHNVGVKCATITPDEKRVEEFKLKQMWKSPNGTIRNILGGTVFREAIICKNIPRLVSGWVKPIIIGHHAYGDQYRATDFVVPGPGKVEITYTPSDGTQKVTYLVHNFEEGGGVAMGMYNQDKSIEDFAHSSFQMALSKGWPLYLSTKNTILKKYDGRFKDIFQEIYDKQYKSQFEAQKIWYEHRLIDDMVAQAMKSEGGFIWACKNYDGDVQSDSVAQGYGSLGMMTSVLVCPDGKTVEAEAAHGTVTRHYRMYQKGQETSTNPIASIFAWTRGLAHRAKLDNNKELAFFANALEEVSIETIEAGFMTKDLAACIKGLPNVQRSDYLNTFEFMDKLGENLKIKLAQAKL
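IDH1-R132H (0.5 ug/mL dispensed) in pH 7.5 Tris buffer was preincubated 30 min with compound, then given a substrate mix of 0.016 mM NADPH and 2 mM alpha-KG for 80 min at room temperature; remaining NADPH was read by diaphorase/resazurin fluorescence.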
A number is an active result; i = inactive; ? = inconclusive; nt = no result given; [ ] = remark or other dose. Calls follow the shape of the dose curve; as a rule, active = well fitted curve in the direction sought with a large enough effect; inconclusive = small, poorly fitted or top-dose-only effect, or another doubt; inactive = no such curve, though single readings can be large; an effect the other way counts as inactive or inconclusive.

SMILES	rTrxR1 inhibitor	TrxR1 substrate	A549 tox	Nrf2 block	Mito fusion act	mIDH1 inhibitor
Cc1ccc(-c2nn3c(C)nnc3c3ccccc23)cc1S(=O)(=O)NC(C)c1ccccc1 (centres undefined)	i[11.4 µM]	i[11.4 µM]	i	?	i	i
COc1ccc(C(=S)N2CCN(c3ccccc3Cl)CC2)cc1OC	i	i	i	i	i	i
O=[N+]([O-])c1c(Nc2ccccc2O)ccc2nonc12	i	i	i	i	i	i
CC(C)(C)NC(=O)c1ccc2c(c1)C1C3CCC(C3)C1C(c1ccccc1)N2 (centres undefined)	i	i	i	i	?	i
COc1ccc(C2CC(c3cccs3)=NN2C(=O)c2ccccc2)cc1OC (centres undefined)	i	i	?	?	i	i
Cc1ccc(CNC(=O)c2nn(C)c3c2CSc2ccc(C)cc2-3)cc1	i	i	i	nt	nt	i
O=[N+]([O-])c1c(Nc2ccccc2O)cc(Cl)c2nonc12	0.71µM	i	?	i	i	i
Cc1ccccc1-c1nc(CS(=O)(=O)CC(=O)NCCCN2CCCC2=O)c(C)o1	25µM	i	i	i	i	i
Cc1cccc2[nH]c3c(N4CC=C(c5ccc(F)cc5)CC4)ncnc3c12	i	i	i	21µM	i	i
Cc1cc(=O)n2c(C(=O)Nc3ccc(C(=O)OC(C)C)cc3)c(C(=O)Nc3ccccc3)sc2n1	50.1µM	i	i	?	i	i
Cc1ccc(C)c(N2CCN(CCCNC(=O)Cn3c(-c4cccs4)cc4ccccc43)CC2)c1	i	i	?	?	nt	i
CCOC(=O)c1c(N2C(=O)C=CC2=O)sc(C)c1C	2.2µM	i	?	?	i	i
COc1ccc(N2CCN(c3ccc(NC(=O)/C=C\C(=O)O)cc3)CC2)cc1	i	i	i	i	i	i
Cc1nc2scc(C)n2c(=O)c1S(=O)(=O)Nc1ccc(F)cc1	i	i	i	?	i	i
CCc1cccc2sc(N(CCCN3CCOCC3)C(=O)CS(=O)(=O)c3ccccc3)nc12	i	i	i	i	i	i
COc1ccc(OC)c(NC(=O)CCc2c(C)nn(-c3ccc(N4CCCC4)nn3)c2C)c1	i	i	i	?	nt	i
CCCC(O)(c1ccc(Cl)cc1)C(CN1CCOCC1)c1ccc(Cl)cc1 (centres undefined)	i	i	i	18µM	i	i
O=C(c1cccc(Cl)c1Cl)N(Cc1ccco1)Cc1cccs1	12.6µM	i	i	i	nt	nt
CCN1/C(=C/c2ccc3ccccc3[n+]2CC)C=Cc2ccccc21	?	i	9.2µM	2.9µM	i	i
CN(CC(=O)NCc1ccc(Cl)cc1)S(=O)(=O)c1ccc2[nH]c3c(c2c1)CCCC3	i	i	i	16µM	nt	i
COc1ccc(Cc2nc(-c3ccc(-n4cccc4)cc3)no2)cc1OC	i	i	i	16µM	i	i
COc1ccc(NC(=O)C2=C(C)Nc3nc(CCCO)nn3C2c2ccc(O)cc2)cc1 (centres undefined)	i	i	i	nt	nt	i
Cc1cc(C)cc(OCC(=O)Nc2cccc3cccnc23)c1	i	i	i	i	nt	i
COc1ccc(N(Cc2ccccc2)S(=O)(=O)c2cccc(C(=O)Nc3ncccc3C)c2)cc1	i	i	i	18µM	i	i
CSc1ccccc1NC(=O)Nc1ccc(Cl)cc1	i	i	i[1.84 µM]	7.31µM	i	i
SMILES	rTrxR1 inhibitor	TrxR1 substrate	A549 tox	Nrf2 block	Mito fusion act	mIDH1 inhibitor
Cc1cc(C)cc(NS(=O)(=O)c2ccc3[nH]cc(C(=O)NCc4ccco4)c(=O)c3c2)c1	?	i	i	16µM	i	i
Clc1cccc(CNc2ncnc3nc[nH]c23)c1	i	i	nt	nt	nt	nt
Cc1ccc(-n2nnnc2SCC(=O)N2CCc3ccccc3C2)c(C)c1	i	i	i	16µM	i	i
Cc1ccc(NC(=O)/C=C\C(=O)NCC(=O)O)cc1C	45µM	i	i	?	i	i
COc1ccc(N/C(=C/[N+](=O)[O-])SC)cc1	7.1µM	i	i	i	i	i
COCCn1c(C)cc(O)c(C(c2ccc(OC)cc2)N2CCN(c3ccccc3)CC2)c1=O (centres undefined)	14µM	i	i	nt	nt	i
CCOC(=O)c1sc(NC(=O)c2ccc(S(=O)(=O)N3CCCCC3)cc2)nc1-c1ccccc1	i	i	i	23.1µM	i	i
O=C(N/N=C\c1ccc([N+](=O)[O-])o1)c1cncc(Br)c1	22.4µM	i	?	?	i	i
Cc1ccc(Cl)cc1N1CCN(S(=O)(=O)c2c(C)noc2C)CC1	i	i	i	i	17.8µM	i
c1ccc(Cn2c(-c3ccccc3)c[n+]3c2SCCC3)cc1	i	i	i	8.2µM	i	i
CCOC(=O)c1cc(S(=O)(=O)NCc2ccccc2)[nH]n1	i	i	i	nt	nt	i
COc1ccc(/C=C2\SC(=O)N(CC(=O)Nc3ccc(O)cc3)C2=O)cc1OC	i	i	i	i	i	i
CC(NS(=O)(=O)c1ccccc1[N+](=O)[O-])c1ccccn1 (centres undefined)	i	i	nt	nt	nt	nt
Cc1ccc(C(=O)CC2(O)C(=O)N(Cc3ccccc3)c3ccc(Br)cc32)cc1 (centres undefined)	i	i	?	nt	i	i
CCCc1cc(=O)n2c([nH]c3ccccc32)c1C#N	i	i	i	15µM	?	i
O=C(Cc1nnc(-c2nc3ccccc3[nH]2)o1)Nc1cc(C(F)(F)F)ccc1Cl	nt	nt	i	i	nt	nt
Cc1cc(C)c(-c2csc(Cc3nc(-c4cc5ccccc5oc4=O)cs3)n2)cc1C	i	i	i	?	i	i
COc1ccc(C)cc1NC(=O)CCS(=O)(=O)c1cc2c3c(c1)CCN3C(=O)CC2	i	i	i	?	nt	i
COc1ccc(CCC(=O)Nc2ccc(C)c(S(=O)(=O)N(C)C)c2)cc1OC	i	i	i	13µM	i	i
Brc1ccc(-c2c[n+]3c(n2-c2ccccc2)SCC3)cc1	i	i	i	?	i	i
CCOC(=O)Cn1c(CN2CCN(c3ccc(OC)cc3)CC2)nc2c1c(=O)[nH]c(=O)n2C	i	i	i	i	nt	i
NC(=O)c1c(N)sc2c1CCC2	50.1µM	i	i	i	i	i
Cc1ccc2c(c1)N(C)/C(=C/c1cccc[n+]1C)S2	i	?	?	6.5µM	i	i
O=S(=O)(Nc1cccc2cccnc12)c1cccs1	i	i	?	18µM	nt	nt
